Laboratory results from PubChem BioAssay AID2782 (National Center for Advancing Translational Sciences (NCATS), 2010).
Records with an inconclusive call do not appear. Unmarked numbers belong to inactive results. The source made the active and inactive calls. Calls follow the shape of the dose curve; as a rule, active = well fitted inhibition curve with a large enough effect in the polarisation, with a control signal flat (not every such curve was filed as active); inconclusive = small, poorly fitted or top-dose-only effect, or effect the other way, or a change in a side signal; inactive = no such curve, though single readings can be large or run the other way; the % refers to the polarisation.

Assay: Confirmation of Inhibitors Targeting the Menin-MLL Interaction in MLL Related Leukemias: Competition With Texas Red Labeled MLL-derived Mutant Peptide
Details: fluorescence polarization, Texas Red MLL peptide displacement; series mostly up to 94.6 µM; FP change, negative = inhibition: at the top concentration
Procedure, shortened: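 Hits from the primary screen were retested: compounds were incubated 1 hr at ambient with 200 nM menin, 50 nM Texas Red mutant peptide and 25 nM fluorescein wild-type peptide (Tris pH 7.5, BSA-supplemented buffer), then fluorescence polarization was read.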
% is scaled to controls: 0 for no effect and ±100 for the full control effect; potency is read from the fitted curve at half-maximal effect.

**Q.** Which “FP change, negative = inhibition” value does the source give for OC(c1ccccn1)(c1ccccn1)c1ccccn1 here?
**A.** -1.99% [at 288 µM]

**Q.** Which Potency does the source give for CN(C)C(CNc1ncnc2sc3c(c12)CCCCC3)c1ccco1 (configuration not stated) here?
**A.** 141 µM (active)

**Q.** For O=C(Nc1cccn(Cc2c(Cl)cccc2Cl)c1=O)c1c(Cl)cccc1Cl, which “FP change, negative = inhibition” value is on record?
**A.** 36.9% [at 288 µM]

**Q.** With CCC(c1nnnn1Cc1ccc(F)cc1)N1CCN(C2CCCCC2)CC1 (configuration not stated) as the compound, how does the Potency read?
**A.** 35.5 µM (active)

**Q.** Which “FP change, negative = inhibition” value does the source give for CCn1ncc(C(=O)Nc2cc(C)on2)c1C here?
**A.** -7.12%

**Q.** For COc1ccccc1/C=N/n1c(N)c(S(=O)(=O)c2cccs2)c2nc3ccccc3nc21, which “FP change, negative = inhibition” value is on record?
**A.** 34.1% [at 288 µM]

**Q.** Which Potency does the source give for COc1ccccc1CC(=O)Nc1ccc(-c2noc(COc3ccc(Br)cc3)n2)cc1 here?
**A.** 71 µM (active)

**Q.** For CCN1CCN(CC(=O)Nc2ccc(C(C)=O)cc2)CC1, which “FP change, negative = inhibition” value is on record?
**A.** -11.2%

**Q.** Which Potency does the source give for O=C(COC(=O)c1ccc(NS(=O)(=O)c2cccs2)cc1)Nc1nc2c(F)c(F)c(F)cc2s1 here?
**A.** 14.2 µM (active)

**Q.** Which Potency does the source give for CCc1cc2c(N3CCN(C(=O)c4ccco4)CC3)ncnc2s1 here?
**A.** 35.5 µM (active)

**Q.** With Cc1ccc(NS(=O)(=O)c2csc(C(N)=O)c2)cc1C as the compound, how does the “FP change, negative = inhibition” value read?
**A.** 4.48% [at 288 µM]

**Q.** With N#CC1=C(N)OC2=C(C(=O)CC(c3ccco3)C2)C1c1ccc(OCc2c(F)cccc2Cl)cc1 (configuration not stated) as the compound, how does the “FP change, negative = inhibition” value read?
**A.** 66.6% [at 288 µM]

**Q.** For CNC[C@H](CC1CCCCC1)NC[C@H](Cc1ccccc1)NCCC12CC3CC(CC(C3)C1)C2, which Potency is on record?
**A.** 63.1 µM (active)

**Q.** For Cc1ccccc1-c1n[nH]c(=S)n1C, which “FP change, negative = inhibition” value is on record?
**A.** -6.97%

**Q.** With O=C(CCN1CCN(c2ccc([N+](=O)[O-])cc2)CC1)c1ccc(Cl)cc1 as the compound, how does the “FP change, negative = inhibition” value read?
**A.** -16.1% [at 288 µM]

**Q.** With COc1ccc(OCCCn2ccnc2)cc1 as the compound, how does the “FP change, negative = inhibition” value read?
**A.** -7.95%

**Q.** Which “FP change, negative = inhibition” value does the source give for O=C(c1cc(F)c(F)cc1Cl)N1CCN(c2ncccn2)CC1 here?
**A.** 13.9%

**Q.** Which “FP change, negative = inhibition” value does the source give for Cn1ncc2c(N3CCCCC3)nc(NCCCO)nc21 here?
**A.** -1.8%

**Q.** For CCCCCC1CCC(C(=O)NCCN2CCOCC2)CC1 (configuration not stated), which “FP change, negative = inhibition” value is on record?
**A.** 17.5%

**Q.** For COc1ccc(-c2cc(=O)c3c(O)cc(O)c(-c4cc(-c5cc(=O)c6c(O)cc(O)cc6o5)ccc4OC)c3o2)cc1, which “FP change, negative = inhibition” value is on record?
**A.** 47.8% [at 288 µM]

**Q.** Which Potency does the source give for CCC(C)CCCCC(=O)NC(CCN)C(=O)NC(C(=O)NC(CCN)C(=O)NC1CCNC(=O)C(C(C)O)NC(=O)C(CCN)NC(=O)C(CCN)NC(=O)C(CC(C)C)NC(=O)C(Cc2ccccc2)NC(=O)C(CCN)NC1=O)C(C)O (configuration not stated) here?
**A.** 7.08 µM (active)

**Q.** For CCN(CC)Cc1cc2[nH]c3c4ccc(Cl)cc4ncc3c2cc1OC, which Potency is on record?
**A.** 56.4 µM (active)

**Q.** For CCn1cnc2c1c(=O)n(CC(=O)O)c(=O)n2Cc1ccccc1, which “FP change, negative = inhibition” value is on record?
**A.** -10.1% [at 288 µM]

**Q.** For COc1ccc(NC(=O)NC2(C(=O)N3CCOCC3)CCCCC2)cc1, which “FP change, negative = inhibition” value is on record?
**A.** 2.58%

**Q.** Which “FP change, negative = inhibition” value does the source give for CCOc1cc(C(c2c(C)[nH][nH]c2=O)c2c(C)[nH][nH]c2=O)cc(Br)c1OC here?
**A.** -14.2% [at 288 µM]

**Q.** For COc1cc(O)c(C(=O)c2ccccc2)cc1O, which “FP change, negative = inhibition” value is on record?
**A.** -15.4% [at 288 µM]

**Q.** For CN(C)CCCOc1ccc2c(c1)Sc1ccccc1CC2=O, which Potency is on record?
**A.** 141 µM (active)

**Q.** With Cn1c(=O)n(C)c2cc3[nH]cnc3cc21 as the compound, how does the “FP change, negative = inhibition” value read?
**A.** 10.9%

**Q.** For COc1ccc(NC(=O)N2CC[C@@]3(CCCN(C(=O)c4csnn4)C3)C2)cc1, which “FP change, negative = inhibition” value is on record?
**A.** 17.4%

**Q.** Which “FP change, negative = inhibition” value does the source give for CCCNC(=O)c1ccc2c(=O)c(O)c(C)[nH]c2c1 here?
**A.** -5.15%

**Q.** With COc1ccccc1C(=O)Nc1ccnn1C1CCN(CC2CC=CCC2)CC1 (configuration not stated) as the compound, how does the Potency read?
**A.** 126 µM (active)

**Q.** Which “FP change, negative = inhibition” value does the source give for Nc1cccc2c1C(=O)N(C(=O)c1ccco1)C2=O here?
**A.** -17.4%
